The results in this text go back to PubChem BioAssay (NCI).

The panel holds about 83,000 compounds, 20% with a hit somewhere; the sample as a whole holds those more often.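 Values shown are percent growth following 48 h exposure of cells in 96-well plates to a single concentration of compound; below 10 was considered active.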 A number with no mark means an inactive call. The source made the active and inactive calls.

Holding throughout (test): NCI-60 one-dose screen, 48 h (100 = growth as untreated, 0 = no growth, -100 = all killed)
Common to all, as to details: 10 µM unless noted

Assay [1] relates to T-47D breast.
Assay [2] concerns BT-549 breast.
Assay [3] has as its system MDA-MB-435 melanoma.
Assay [4] has as its system SW-620 colon.
In assay [5] the test system is MCF7 breast.
Assay [6] relates to HCC-2998 colon.
In assay [7] the test system is KM12 colon.
For assay [8], the system named is HCT-116 colon.

As for `COC1OC(C(COC(C)=O)OC(C)=O)C(OC(C)=O)C(OC(C)=O)C1OC(C)=O` (configuration not stated), the growth in assay [1] is 103%; in assay [2], 106%; in assay [3] it was 114%; in assay [4], 104%; in assay [5] it was 96%; in assay [6] it was 115%. In addition, in assay [7], the growth is 117%.

Regarding `Nc1c(Br)cc(O)c2c1C(=O)c1ccccc1C2=O`, the growth in assay [1] is 93.7%; in assay [2], 94.5%; in assay [3], 98%; in assay [4], 61.7%; in assay [5] it was 83.8%; in assay [8], 69.8%. For the same compound, the growth in assay [7] was 24.7%.

For the compound `O=Cc1ccc(F)cc1`, the growth in assay [1] is 94.6%; in assay [2], 100%; in assay [3], 97.9%; in assay [4], 92.8%; in assay [5], 92.6%; in assay [8] it was 101%. In addition, the growth in assay [7] was 109%.

For the compound `CC(=O)NCNC(C)=O`, the growth in assay [1] is 108%; in assay [2], 100%; in assay [3] it was 107%; in assay [4], 107%; in assay [5] it was 94%; in assay [6] it was 113%. For the same compound, the growth in assay [7] was 117%.

Take `Nc1nc(N)nc(N2CCCCC2)n1`: the growth in assay [1] was 101%; in assay [2], 106%; in assay [3], 115%; in assay [4], 106%; in assay [5] it was 104%; in assay [6], 106%. Also, the growth in assay [7] was 101%.

With `N=C(N)c1nn(C2OC(CO)C(O)C2O)c2nc[nH]c(=O)c12` (configuration not stated), the growth in assay [1] was -14.6% (active); in assay [2], -14.8% (active); in assay [3], -49.5% (active); in assay [4], -4.15% (active); in assay [5], 4.19% (active); in assay [6] it was -22.8% (active). Besides, the growth in assay [7] is -49.4% (active).

With `COc1cc(CC#N)c([N+](=O)[O-])cc1OC`, the growth in assay [1] is 105%; in assay [2], 105%; in assay [3], 111%; in assay [4], 119%; in assay [5] it was 102%; in assay [6], 108%. The growth in assay [7] was 104%.

Take `O=C(Nc1ccccc1)c1ccco1`: the growth in assay [1] was 103%; in assay [2] it was 98.1%; in assay [3], 109%; in assay [4], 104%; in assay [5], 95.5%; in assay [8], 92.3%. Also, the growth in assay [7] was 117%.

`Cc1ccc(C)c(CN(C)C)c1O`: the growth in assay [1] is 120%; in assay [2], 99.2%; in assay [3], 109%; in assay [4], 97.1%; in assay [5] it was 102%; in assay [6], 102%. In addition, the growth in assay [7] is 97.4%.

For `Nc1ccccc1SC1CC(=O)N(c2ccc(Cl)c(Cl)c2)C1=O` (configuration not stated), the growth was 74.8% in assay [1]; 124% in assay [2]; 101% in assay [3]; 98.8% in assay [4]; 112% in assay [5]; 87.4% in assay [8]. Moreover, in assay [7], the growth is 100%.

Take `CCCCCCCCCCC(=O)CCCCCCCCCC`: the growth is 92.3% in assay [1]; 95.3% in assay [2]; 106% in assay [3]; 104% in assay [4]; 101% in assay [5]; 94.4% in assay [6]. The growth in assay [7] was 104%.

As for `CCOC(=O)c1ccc(NC(C)=O)o1`, the growth is 93.5% in assay [1]; 104% in assay [2]; 103% in assay [3]; 78.7% in assay [4]; 96.9% in assay [5]; 102% in assay [7].

On to `CCCCCCCCCCCCCCCCOc1ccccc1NC(=O)CC(C)=O`, for which the growth in assay [1] was 111%; in assay [2] it was 90.9%; in assay [3], 102%; in assay [4], 110%; in assay [5], 91.9%; in assay [6], 104%. The growth in assay [7] was 94.5%.

For `CC(C)=CCC[C@@H](C)[C@H]1CC[C@@]2(C)C3=C(CC[C@]12C)[C@@]1(C)CC[C@H](O)C(C)(C)[C@@H]1CC3`, the growth was 92.8% in assay [1]; 109% in assay [2]; 101% in assay [3]; 99.9% in assay [4]; 97.3% in assay [5]; 101% in assay [6]. Further, the growth in assay [7] was 109%.

`CCCC(=O)c1cccs1`: the growth was 86.6% in assay [1]; 101% in assay [2]; 104% in assay [3]; 101% in assay [4]; 94.3% in assay [5]; 100% in assay [8]. The growth in assay [7] is 105%.

Turning to `Clc1ccc(-c2noc(/C=C\c3ccccc3)n2)cc1`, the growth is 89% in assay [1]; 102% in assay [2]; 92.7% in assay [3]; 110% in assay [4]; 74.4% in assay [5]; 95.2% in assay [6]. The growth in assay [7] is 100%.

As to `COc1cc(-c2ccc(NC(=O)CC(C)=O)c(OC)c2)ccc1NC(=O)CC(C)=O`, the growth in assay [1] was 108%; in assay [2], 83.6%; in assay [3], 105%; in assay [4] it was 104%; in assay [5], 106%; in assay [6], 100%. Further, in assay [7], the growth was 106%.

`BrCc1cccc(C[P+](c2ccccc2)(c2ccccc2)c2ccccc2)c1`: the growth in assay [1] is 28.2%; in assay [2], 93.1%; in assay [3], 18%; in assay [4] it was 25.4%; in assay [5], 53.3%; in assay [6], 33.1%. Further, the growth in assay [7] is 30.2%.

As for `CN(C)c1ccc(O)c2c1CC1CC3C(N(C)C)C(=O)C(C(N)=O)=C(O)C3(O)C(=O)C1=C2O` (configuration not stated), the growth in assay [1] is 50.5%; in assay [2], 29.2%; in assay [3] it was 44.8%; in assay [4], 47.8%; in assay [5] it was 53.4%; in assay [6] it was 49.7%. Also, in assay [7], the growth was 50%.
